The full ranking holds about 140,000 sequences; the median of “enrichment ratio after two sorts for PhoP signalling” is about 0, and the highest 2% start at about 11. This is one part of a sample in which the highest values are shown more often than they occur.
B1: PhoQ; a variant is named by its letters at X, in order, P23837 (parent)
chain: MKKLLRLFFPLSLRVRFLLATAAVVLVLSLAYGMVALIGYSVSFDKTTFRLLRGESNLFYTLAKWENNKLHVELPENIDKQSPTMTLIYDENGQLLWAQRDVPWLMKMIQPDWLKSNGFHEIEADVNDTSLLLSGDHSIQQQLQEVREDDDDAEMTHSVAVNVYPATSRMPKLTIVVVDTIPVELKSSYMVWSWFIYVLSANLLLVIPLLWVAAWWSLRPIEALAKEVRELEEHNRELLNPATTRELTSLVRNLNRLLKSERERYDKYRTTLTDLTHSLKTPLXXLQXXLRSLRSEKMSVSDAEPVMLEQISRISQQIGYYLHRASMRGGTLLSRELHPVAPLLDNLTSALNKVYQRKGVNISLDISPEISFVGEQNDFVEVMGNVLDNACKYCLEFVEISARQTDEHLYIVVEDDGPGIPLSKREVIFDRGQRVDTLRPGQGVGLAVAREITEQYEGKIVAGESMLGGARMEVIFGRQHSAPKDE

Variants of: B1
Experiment: enrichment ratio after two sorts for PhoP signalling (ratio (wild type AVST 3.29)); higher = more functional
Settings: with PhoP (E. coli)

| Variant | enrichment ratio |
| --- | --- |
| RKAI | ≤ 0.25 |
| SLME | 2.88 |
| HFYE | ≤ 0.25 |
| GSHY | ≤ 0.25 |
| QNET | ≤ 0.25 |
| QCSY | ≤ 0.25 |
| EMSY | ≤ 0.25 |
| GCLP | 0.401 |
| LLKQ | ≤ 0.25 |
| RVRE | ≤ 0.25 |
| VVHP | ≤ 0.25 |
| SIMQ | 33.3 |
| TLMQ | ≤ 0.25 |
| SRMQ | ≤ 0.25 |
| VYMQ | ≤ 0.25 |
| SYMQ | ≤ 0.25 |
| VVMQ | 13.3 |
| FSMQ | 3.93 |
| SLMQ | 11.8 |
| KLMQ | ≤ 0.25 |
| SSMQ | 11.5 |
| KYMQ | ≤ 0.25 |
| LNVR | ≤ 0.25 |

| Variant | enrichment ratio |
| --- | --- |
| KVQP | ≤ 0.25 |
| FGEF | ≤ 0.25 |
| ATMQ | 3.23 |
| PWPQ | ≤ 0.25 |
| PECM | ≤ 0.25 |
| VWYR | ≤ 0.25 |
| SQMQ | 7.7 |
| STMQ | 12 |
| NSMQ | ≤ 0.25 |
| TSMQ | 13.9 |
| SWMQ | ≤ 0.25 |
| KSMQ | ≤ 0.25 |
| RQGA | ≤ 0.25 |
| FECY | ≤ 0.25 |
| KYKH | ≤ 0.25 |
| YIRN | ≤ 0.25 |
| FEWK | ≤ 0.25 |
| FYPG | ≤ 0.25 |
| EFYK | ≤ 0.25 |
| IDSN | ≤ 0.25 |
| AYLV | 3.08 |
| AHLV | 1.12 |
| ANLV | 14.1 |

| Variant | enrichment ratio |
| --- | --- |
| AILV | 5.12 |
| KCLV | ≤ 0.25 |
| AKLV | 16.2 |
| VCLV | 13 |
| VYLV | ≤ 0.25 |
| MKLV | 9.89 |
| QCLV | 1.13 |
| VFLV | ≤ 0.25 |
| GCLV | 14.5 |
| RCEW | ≤ 0.25 |
| VEQN | ≤ 0.25 |
| PFRI | ≤ 0.25 |
| SNAR | ≤ 0.25 |
| LYVG | ≤ 0.25 |
| WLGW | ≤ 0.25 |
| SRLV | 0.905 |
| TKLV | 23.3 |
| IILV | 1.58 |
| ICLV | 18.8 |
| TPLV | ≤ 0.25 |
| KALV | ≤ 0.25 |
| HKLV | 0.341 |
| SNLV | 15.8 |

| Variant | enrichment ratio |
| --- | --- |
| AALV | 12.9 |
| YALV | 11.1 |
| IFLV | ≤ 0.25 |
| KKLV | ≤ 0.25 |
| EKVF | ≤ 0.25 |
| HDKH | ≤ 0.25 |
| VLRH | ≤ 0.25 |
| RKNR | ≤ 0.25 |
| SYSF | ≤ 0.25 |
| DGQH | ≤ 0.25 |
| YPAE | ≤ 0.25 |
| NFWK | ≤ 0.25 |
| MMNV | ≤ 0.25 |
| NALV | ≤ 0.25 |
| IPLV | ≤ 0.25 |
| GILV | 10.9 |
| IALV | 13.1 |
| GSLV | 17.9 |
| GSHK | ≤ 0.25 |
| LNLV | ≤ 0.25 |
| GNLV | 11.9 |
| WILV | ≤ 0.25 |

Source: a collection of fitness landscapes (doi:10.1126/science.1257360)
